Experimental data from ChEMBL document CHEMBL4513216, “Probing the Open Global Health Chemical Diversity Library for Multistage-Active Starting Points for Next-Generation Antimalarials” (ACS Infect Dis, 2020).
About 8,600 (12%) of roughly 69,000 compounds showed an effect of 50% or more. The sample holds strong results, similar compounds and a random draw of the others, so the mix is not that of the screen.

test system: Plasmodium berghei; test: Screen against P. berghei liver stage (PbLuc), transformed with Luciferase, at 10uM; format: functional, HepG2; conditions: tested at 10 uM

In order of falling INHIBITION:
1. COc1cccc(OC)c1CNC(Cc1ccsc1)c1ccc(C)cn1 (stereo not drawn)  84.2%
2. CN1CC(c2ccccc2)CC2(CCN(C(=O)c3cccnn3)CC2)C1 (stereo not drawn)  81.2%
3. Cc1ccc(CC(=O)NC(C)C(=O)N2CCS(=O)(=O)CC2)s1 (stereo not drawn)  76.2%
4. COc1ccc(CNC(Cc2ccsc2)c2ccc(C)cn2)c(OC)c1 (stereo not drawn)  68.4%
5. Cc1n[nH]c(C)c1CNC(=O)N(Cc1ccccc1)CC(C)(C)O  68%
6. CCS(=O)(=O)N1Cc2c(Cn3ccnc3)nn(C(C)C)c2C1  65.1%
7. Cc1n[nH]c(C)c1CC(=O)NCc1ccccc1Cl  64.8%
8. Cc1nn(C)c(C)c1C(=O)NN1CCOCC1  62.3%
9. CNC(=O)CN1CCCC(Cc2ccccc2OC)C1 (stereo not drawn)  59%
10. N#Cc1ccc(NCc2cccnc2N2CCC(C(N)=O)CC2)cn1  57.3%
11. Cc1c(Cl)c(C(=O)NN2CCOCC2)nn1C  55.7%
12. CCn1cc(NC(=O)C2CCN(Cc3nc(C)c(C)s3)CC2)cn1  55.6%
13. CN1CC(c2ccccc2)CC12CCN(C(=O)c1c(Cl)cnn1C)CC2 (stereo not drawn)  55.1%
14. COc1ccc(CNC(Cc2ccsc2)c2ncccc2C)cc1OC (stereo not drawn)  55.05%
15. Cc1c(Cl)c(C(=O)NC(C)CN2CCOCC2)nn1C (stereo not drawn)  54.9%
16. CCn1cc(NC(=O)C2CCN(Cc3nc(C(C)C)no3)CC2)cn1  53.9%
17. Cc1n[nH]c(C)c1CC(=O)NCCc1ccccc1  52.5%
18. COc1ccc2nnc(CCCC(=O)NCCc3ccccn3)n2n1  51.9%
19. N#Cc1cccnc1NCc1cccnc1N1CCCCC1  51.7%
20. CCc1ccc(C2NCCc3cc4c(cc32)OCCO4)cc1 (stereo not drawn)  51.5%
21. CN1CC(c2ccccc2)CC12CCN(C(=O)c1cccnc1)CC2 (stereo not drawn)  51.2%
22. Cc1cccc(N2N=C(C(=O)NC(C)Cn3cccn3)CCC2=O)c1 (stereo not drawn)  50.5%
23. CCOCCn1c(=O)[nH]c2cc(C(=O)N(C)CCc3cn[nH]c3)ccc21  50.1%
24. CC(NC(=O)Cc1ccccc1F)C(=O)N1CCS(=O)(=O)CC1 (stereo not drawn)  49.4%
25. CN1CC(c2ccccc2)CC2(CCN(C(=O)c3ccccc3)CC2)C1 (stereo not drawn)  49.4%
26. O=C(c1cnccn1)N1CCc2ncc(CN3CCOCC3)n2CC1  48.6%
27. Cc1ncsc1CNC(=O)N(Cc1ccccc1)CC(C)(C)O  47.4%
28. CC(C)NC(=O)CN1CCC(c2cccc(F)c2)C1 (stereo not drawn)  45.65%
29. Clc1ccc(C2NCCc3cc4c(cc32)OCCO4)cc1 (stereo not drawn)  45.6%
30. N#Cc1cccnc1Nc1ccc(N2CCC(C(N)=O)CC2)cc1  45.2%
31. CC(C)C[C@H](NC(=O)NC1CCS(=O)(=O)C1)C(=O)NCc1cccnc1 (stereo partly drawn)  44.9%
32. CC(C)CC(NCc1ccsc1)c1ccccn1 (stereo not drawn)  44.6%
33. CC(C)(C)NC(=O)NC(=O)CN1C=Nc2ccccc2S1(=O)=O  44.3%
34. CC(C)Oc1cccc(CNC(Cc2ccsc2)c2nccs2)c1 (stereo not drawn)  44.3%
35. COc1ccc(CNC(Cc2ccsc2)c2ccc(C)cn2)cc1OC (stereo not drawn)  44.3%
36. CSc1ccc(CCNC(=O)Cc2c(C)n[nH]c2C)cc1  40.3%
37. O=C(C1CCCCC1)N1CCC(n2nc(-c3ccco3)ccc2=O)CC1  40%
38. COC(=O)N1CCC2(CC1)CC(c1ccccc1)CN(C)C2 (stereo not drawn)  39.4%
39. CN1CC(c2ccccc2)CC12CCN(C(=O)c1ccc(Cl)cc1)CC2 (stereo not drawn)  37.6%
40. Cc1ccn(-c2ccc(NCc3cccnc3N3CCCCC3)nn2)n1  34.4%
41. COc1ccc2nnc(CCCC(=O)NCCc3ccncc3)n2n1  32.2%
42. Cc1cccc(N2N=C(C(=O)NC(C)Cc3ccco3)CCC2=O)c1 (stereo not drawn)  32%
43. COc1ccc(CNC(Cc2cccs2)c2nc(C)c(C)s2)cc1OC (stereo not drawn)  30.4%
44. Cc1nc(CNC(=O)N(Cc2ccccc2)CC(C)(C)O)oc1C  28.6%
45. CN1CC(c2ccccc2)CC12CCN(C(=O)c1ccc(Cl)cn1)CC2 (stereo not drawn)  28.5%
46. CCS(=O)(=O)N1Cc2c(Cn3ccnc3)nn(C)c2C1  26.5%
47. CC(C)N(C)Cc1cc(=O)n2c(n1)CN(S(=O)(=O)C1CC1)CCC2  25.6%
48. Cc1cccc(C(=O)N2CCC3(CCN(c4cnn(C)c4)C3=O)C2)n1 (stereo not drawn)  24.9%
49. CCOCCn1c(=O)[nH]c2cc(C(=O)N(C)Cc3cnn(C)c3)ccc21  24.065%
50. Cc1cnn(CC2CCCN2C(=O)c2cc(Cl)ccc2F)c1 (stereo not drawn)  22.9%
51. O=C(c1ccc[nH]1)N1CCC2(CC1)CC(Oc1cccnc1)CO2 (stereo not drawn)  22.5%
52. CCCc1noc(CN2CCC(C(=O)Nc3cnn(CC)c3)CC2)n1  22.3%
53. Cc1noc(CNC(=O)C(C)(C)NC(=O)OC(C)(C)C)n1  22%
54. CSc1ccc(CNC(=O)Cc2c(C)n[nH]c2C)cc1  21.8%
55. O=C(CN1CCOc2ccccc2C1)NCc1cc2n(n1)CCNC2  21.7%
56. CCn1cc(NC(=O)C2CCN(Cc3ccccc3)CC2)cn1  21.6%
57. COC(=O)CC(c1cccc(OC(F)F)c1)c1oc(C)cc(=O)c1O (stereo not drawn)  21.5%
58. O=C(CCc1ccc(F)c(F)c1)N1CCCCC1Cn1cccn1 (stereo not drawn)  21.5%
59. Cc1cc(Cc2ccc(S(=O)(=O)N3CCCC3)cc2)c(=O)[nH]n1  20.9%
60. CCn1ncc(-c2cc(C(F)F)n3nc(CCC(=O)O)nc3n2)c1C  20.4%
61. CNC(=O)C1(c2cnccn2)CCCN1C(=O)c1ncccc1C (stereo not drawn)  19.6%
62. CCOC(C)C(=O)NCCNS(C)(=O)=O (stereo not drawn)  19.3%
63. O=C1CO[C@H]2CCN(C(=O)c3ccc4c(c3)CCCC4)CC[C@@H]2N1  16.675%
64. Cc1nc2cc(=O)[nH]n2c(C)c1CC(=O)NCc1ccoc1  15.465%
65. CNC(=O)C1(CCCc2ccccn2)CN(Cc2coc(C)n2)C1  14.6%
66. CNC(=O)CN1CCO[C@H]2CN(CC3CCOCC3)C[C@H]21  13.7%
67. Cc1cc(C(=O)NCc2c(C)nn(C)c2C)nc(N2CCOCC2)n1  12.9%
68. Cc1cccc(N2N=C(C(=O)NC(C)CCc3ccco3)CCC2=O)c1 (stereo not drawn)  12.4%
69. CCS(=O)(=O)N1Cc2c(Cn3cccc3)nn(C(C)C)c2C1  12.1%
70. CCc1csc(C2CCCN(C(=O)c3cc(Cl)c[nH]3)C2)n1 (stereo not drawn)  11.9%
71. CN1CCCC1CNC(=O)CCCOc1cccc(F)c1 (stereo not drawn)  11.5975%
72. CN1CC(c2ccccc2)CC12CCN(C(=O)c1cncc(Cl)c1)CC2 (stereo not drawn)  8.47%
73. CCn1cc(NC(=O)C2CCN(Cc3nc(C)c(C)o3)CC2)cn1  8.31%
74. CN1CC(c2ccccc2)CC12CCN(C(=O)c1ccncc1)CC2 (stereo not drawn)  7.6%
75. CCC(NC1CCN(C(=O)c2ccccc2)CC1)c1cccs1 (stereo not drawn)  7.22%
76. CCc1noc(CN2CCC(C(=O)Nc3cnn(CC)c3)CC2)n1  5.9%
77. O=C1CN([C@@H]2CC[C@@H](NS(=O)(=O)c3ccccc3)[C@H]2O)CCN1  4.5%
78. CCCN(C)C(=O)c1ccc2c(c1)[nH]c(=O)n2CCOCC  3.47%
79. Fc1ccccc1C1NCCc2cc3c(cc21)OCCO3 (stereo not drawn)  2.6%
80. Cc1nn(C)c(C)c1CC(=O)NCc1cccnc1N1CCOCC1  1.48%
81. N#Cc1cccnc1NCc1cccnc1N1CCC(C(N)=O)CC1  -0.182%
82. Cn1nccc1C(=O)N1Cc2cc(Cl)ccc2OC2(CCOCC2)C1  -0.902%
83. Cc1cccnc1C(Cc1ccsc1)NCc1cnc(N(C)C)nc1 (stereo not drawn)  -2.495%
84. Cc1nc2cc(=O)[nH]n2c(C)c1CC(=O)NCCCc1ccccc1  -4.3%
85. Cc1noc(Cl)c1CCC(=O)N1CCC(Nc2cccnn2)CC1  -5.07%
86. Cc1c(Cl)c(C(=O)NCc2ccc(F)cc2)nn1C  -6.18%
87. CCCC1COCCN1Cc1ccc(S(=O)(=O)NC)cc1 (stereo not drawn)  -6.39%
88. CCCS(=O)(=O)N1C[C@@H](OCc2ccncc2)[C@H]2OCCC[C@H]21  -7.2%
89. Cc1noc([C@@H]2C[C@H]3CN(CC4CCOCC4)C[C@H]3O2)n1  -7.7%
90. Cc1nccn1CCCNc1ccc(Cl)c(C#N)n1  -9.39%
91. Cc1ccc(CC(=O)NC(C)C(=O)N2CCS(=O)(=O)CC2)cc1 (stereo not drawn)  -11.1%
92. CC(O)CCN(C)C(=O)Nc1ccc(Br)cc1 (stereo not drawn)  -12.1%
93. COc1ccc(CN2CCC(c3cc(O)nc(C)n3)C2)c(OC)c1 (stereo not drawn)  -12.2%
94. O=C(c1cc(-c2cccnc2)[nH]n1)N1CCCC(Cc2ccccn2)C1 (stereo not drawn)  -12.76%
95. CC(C)N(C)CC(=O)NCC(Cc1ccc(F)cc1)C(N)=O (stereo not drawn)  -16%
96. O=C(O)c1cc(C=Cc2ccccc2)ncn1  -20.2%
97. COc1ccc(C2=NOC(C(=O)N3CCCc4ccccc43)C2)cc1 (stereo not drawn)  -20.6%
98. Cn1nc(C(=O)NN2CCOCC2)c(Cl)c1C(F)(F)F  -23%
99. CCC(=O)NCCNC(=O)c1nn(C)c(C)c1Cl  -23%
100. CC(CN1CCOCC1)NC(=O)c1cc(Cl)c2c(c1)OCCO2 (stereo not drawn)  -23.7%
101. Cc1ccc(C(N)c2cccc(S(C)(=O)=O)c2)c(C)c1 (stereo not drawn)  -24.2%
102. COc1ccccc1CC1CCCN(CC(=O)NC2CC2)C1 (stereo not drawn)  -25.9%
103. Cc1n[nH]c(C)c1CNC(=O)CSCc1ccccc1Cl  -26.4%
104. O=C(c1cocn1)N1CCC[C@]2(C[C@@H](Oc3ncccc3F)CO2)C1  -26.5%
105. CN1CCN(c2ncccc2CNc2ncccc2C#N)CC1  -29.4%
106. COc1ccc2nnc(CCCC(=O)NCCc3ccccc3)n2n1  -31%
107. CNC(=O)NC(=O)CN1CCCC(Cc2ccccc2OC)C1 (stereo not drawn)  -43.6%
108. CNc1ncccc1CN1CCN(C(C)=O)CC(C(N)=O)C1 (stereo not drawn)  -61.5%
